POLB inh – DNA polymerase beta (human) inhibition; P06746; Pol beta primer extension/strand displacement, fluorescence kinetic; Potency, µM (top dose mostly 114 µM), for inactives: top-dose activity change, negative = inhibition, most hits filed as inhibitors; 340,000 compounds, 1.3% hits; further: on the % scale 0 is the no-effect control and ±100 the full control effect
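Pol beta (10 nM) and compounds were preincubated 15 min at room temperature, then 50 nM substrate (final) started primer extension/strand displacement. Reads were taken at 0 and 10 min; concentration-response data were fitted to a four-parameter Hill equation.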
FEN1 inhibitor – blocks human flap endonuclease 1; P39748; Recombinant FEN1 flap cleavage, fluorescence, 15 min; Potency, µM (highest dose often 114 µM), for the others: at the highest dose activity change, negative = inhibition, usual class: inhibitors; 390,000 compounds, 0.35% hits; further: on the % scale 0 is the no-effect control and ±100 the full control effect; nearly all actives have a fitted effect of over 65% in size
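FEN1 at 10 nM preincubated with compounds 15 min at room temperature, then flap DNA substrate added at 50 nM final. Signal read at 0 and 15 min; concentration-response fitted with four-parameter Hill equation.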
WRN helicase inh – inhibitors of human WRN helicase. Q14191. WRN helicase unwinding, fluorescent forked duplex, kinetic. Potency, µM (top dose mostly 114 µM), inactives show at the highest dose activity change, negative = inhibition, hits mostly inhibitors. 360,000 compounds, 0.46% hits. AID 651768; further: on the % scale 0 is the no-effect control and ±100 the full control effect; nearly all actives have a fitted effect of over 55% in size
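Screening of the MLSMR collection measured strand separation of a quenched forked DNA duplex (100 nM) by 20 nM WRN with 2 mM ATP, all final. Compounds were preincubated with enzyme 15 min at room temperature.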
Pol kappa inh – blocks human DNA polymerase kappa activity | Q9UBT6 | purified Pol kappa, fluorescent DNA synthesis assay, 10 min | Potency, µM (highest dose often 107 µM), for the others: at the top dose activity, negative = inhibition, usual class: inhibitors | 400,000 compounds, 0.53% hits; further: on the % scale 0 is the no-effect control and ±100 the full control effect
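Enzyme at 10 nM met test compounds for 15 min at room temperature. Substrate addition (50 nM final) began the reaction, which was monitored by fluorescence at 0 and 10 min.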
Pol iota inh – blocks human DNA polymerase iota activity | Pol iota fluorescent replication assay, 10 min | Potency, µM (series often up to 115 µM), inactives show at the top dose activity, negative = inhibition, usual class: inhibitors | Q9UNA4 | 390,000 compounds, 1% hits
Target sequence (Q9UNA4 whole entry, looked up): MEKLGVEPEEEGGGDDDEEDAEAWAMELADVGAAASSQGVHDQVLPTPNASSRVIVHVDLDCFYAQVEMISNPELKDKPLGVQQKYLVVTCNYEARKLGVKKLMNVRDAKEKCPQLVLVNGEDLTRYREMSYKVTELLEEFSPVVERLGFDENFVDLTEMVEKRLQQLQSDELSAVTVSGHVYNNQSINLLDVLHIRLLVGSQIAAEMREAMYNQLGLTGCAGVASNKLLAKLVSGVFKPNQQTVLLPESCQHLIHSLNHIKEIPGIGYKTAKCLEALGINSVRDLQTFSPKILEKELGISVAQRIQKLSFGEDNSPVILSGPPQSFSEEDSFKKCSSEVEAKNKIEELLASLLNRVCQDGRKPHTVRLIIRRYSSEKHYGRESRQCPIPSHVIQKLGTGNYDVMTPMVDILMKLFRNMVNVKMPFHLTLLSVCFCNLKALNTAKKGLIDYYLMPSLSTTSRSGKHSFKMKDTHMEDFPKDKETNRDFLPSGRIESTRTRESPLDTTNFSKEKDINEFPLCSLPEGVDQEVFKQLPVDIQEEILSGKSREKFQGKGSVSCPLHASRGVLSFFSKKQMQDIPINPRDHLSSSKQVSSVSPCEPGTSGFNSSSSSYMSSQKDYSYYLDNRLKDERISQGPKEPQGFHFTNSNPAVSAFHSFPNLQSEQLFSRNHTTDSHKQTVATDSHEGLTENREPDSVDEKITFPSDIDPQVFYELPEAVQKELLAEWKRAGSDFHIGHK
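Pol iota at 10 nM preincubated 15 min with compounds at room temperature; reaction started with fluorescent substrate, 50 nM final. Fluorescence read kinetically at 0 and 10 min; buffer-only wells as negative control.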
POLH inh – DNA polymerase eta (human) inhibition. Potency, µM (titrated, usually from 114 µM), for the others: top-dose activity change, negative = inhibition, actives largely listed as inhibitors. Q9Y253. recombinant Pol eta, fluorescent DNA replication assay. 390,000 compounds, 1.2% hits; further: on the % scale 0 is the no-effect control and ±100 the full control effect
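Pol eta at 10 nM preincubated with compounds 15 min at room temperature; reaction started with fluorescent substrate (50 nM final) and read kinetically at 0 and 10 min.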
TbPGK inh – validation of Trypanosoma brucei phosphoglycerate kinase inhibitors | shares compounds with Pol kappa inh | TbPGK coupled GAPDH assay, Kinase-Glo luminescence | Potency, µM (series often up to 57.5 µM), for inactives: at the top dose activity change, negative = inhibition, actives largely listed as inhibitors | 500 compounds, 79% hits; further: on the % scale 0 is the no-effect control and ±100 the full control effect; nearly all actives have a fitted effect of over 65% in size
POLI cherry-pick – Confirm cherry-picked inhibitors of human polymerase iota; Pol iota primer extension, TAMRA/BHQ fluorescence; 1,500 compounds, 77% hits; shares compounds with Pol kappa inh; Potency, µM, most hits filed as inhibitors; AID 720496
* hit, by the source's call; ? = inconclusive; / = not tested or not shown; [ ] = another dose, or the depositor's remark. This is a sample that favours compounds with a hit; in the whole collection about 2.4% have one here. The call rests on the fitted dose curve; in most records, active means well fitted curve in the direction sought with a large enough effect; inconclusive means small, poorly fitted or top-dose-only effect, or another doubt; inactive means no such curve, though single readings can be large; an effect the other way counts as inactive or inconclusive. Potency means the concentration at half of the fitted maximal effect.

SMILES	POLB inh	FEN1 inhibitor	WRN helicase inh	Pol kappa inh	Pol iota inh	POLH inh	TbPGK inh	others
Fc1ccccc1Nc1nc2ccccc2o1	0%	-3%	5%	-6%	9%	0%	18µM*
O=C(O)/C=C/c1cccnc1	-24%	-3%	3%	-29%	10%	-11%	/
Nc1ccccc1N=c1ssnc1Cl	-5%	1%	-3%	-1%	?	-22%	/
CCC(C)[C@H]1CNCCN1CCc1cccc2ccccc12 (some centres undefined)	/	-2%	-5%	-29%	?	8%	?
Cc1nn(C)c(C)c1S(=O)(=O)N(CC(=O)NCCCN1CCC(C)CC1)c1ccc(C(C)C)cc1	11%	20%	2%[57.1 µM]	-5%	-15%	1%	/
CCCC(NC(=O)CNC(=O)C(C)(C)C)C(=O)O (centres undefined)	2%	2%	0%	0%	4%	-2%	/
CCNc1ncc2nc(-c3cc(F)cc(F)c3)c(=O)n(-c3ccc(OC)cc3)c2n1	/	/	/	5%[60.1 µM]	/	/	/
CC1=NN(c2ccc(C)c(C)c2)C(=O)C1C(c1cccc(O)c1)C1C(=O)N(c2ccc(C)c(C)c2)N=C1C (centres undefined)	-6%	?	?	-4%	?	-13%	/
COc1ccc(-c2cc3nc(C)cc(N)n3n2)cc1	0%	-2%	-29%	-7%	41%	-20%	9.2µM*
Cc1ccc(OC(=O)CSc2nnc(-c3cccs3)o2)cc1C	0%	3%	/	9%	?	-8%	/
O=C(NN=Cc1ccc(O)cc1)C(=O)NN=Cc1ccc(O)cc1	/	9%	3%	4%	21%	-27%	/
Cc1ccc(OCC(=O)N(C)CC(=O)NCc2ccco2)c(Br)c1	/	5%	?	79µM*	?	14µM*	21µM*
CCOC(=O)C(=C1Nc2ccccc2N1)n1c(-c2ccco2)nc2ccccc21	/	/	-30%	/	/	/	/
Cc1ccc(C2C(C#N)=C(N)Oc3n[nH]c(-c4ccccc4)c32)o1 (centres undefined)	21%	-17%	?	-8%	-13%	?	/
Cc1ccccc1-c1cccc([C@@H]2C[C@H]3[C@H](CON3C)CN2C)c1	/	-11%	0%	-16%	52%	-19%	/
COc1cccc(-c2nc3c(c(C)nn3-c3ccccc3)c3cc(OC)c(OC)cc23)c1	34%	-14%	/	-8%	-18%	-11%	/
COC(=O)c1nn(-c2ccc3c(c2)CCN3C(C)=O)cc1O	-12%	-12%	-15%	-4%	44%	-9%	21µM*
O=C(NNC(=O)c1cc2cc3ccccc3nc2s1)c1cccc(Cl)c1	1.4µM*	-16%	?	79µM*	?	?	/	POLI cherry-pick=?
COc1ccc(-c2ccc3oc(-c4ccc(OC)cc4)c(C#CCCO)c3c2)cc1	/	13%	0%	8%	35µM*	45µM*	/	POLI cherry-pick=38*
O=C1Nc2ccccc2C1=Nc1ccc(S(=O)(=O)Nc2nccs2)cc1	7%	50µM*	20µM*	?	8.9µM*	20µM*	18µM*
COCCn1c(C)cc(C2=NNC(=NC3CC3)SC2)c1C	6%	5%	4%	-2%	206%	-18%	16µM*
O=[N+]([O-])c1ccc(C=NNC(=S)Nc2ccc(F)cc2)cc1	/	4%	-2%	6%	17%	-13%	/
Cc1ccc(NC(=O)CN2C(=O)S/C(=C\c3ccc(-c4cccc(C(=O)O)c4C)o3)C2=O)cc1C	10µM*	50µM*	?	89µM*	10µM*	8.9µM*	4.1µM*
COc1ccc(C(CC(=O)N2CCCCC2)C(C)C)cc1 (centres undefined)	88%	-5%	5%	2%	58%	-16%	/
CC(C(=O)Nc1ccc(C(=O)O)c(O)c1)N1C(=O)/C(=C\c2ccco2)SC1=S (centres undefined)	?	3%	40µM*	0%	?	3.2µM*	23µM*
SMILES	POLB inh	FEN1 inhibitor	WRN helicase inh	Pol kappa inh	Pol iota inh	POLH inh	TbPGK inh	others
COc1cc(/C=N/Nc2nc(-c3ccc(S(=O)(=O)N(C)C)cc3)cs2)ccc1O	-11%	?	-5%	0%	44%	-20%	/
Cc1occc1C(=O)O/N=C(\N)c1ccccc1	-5%	8%	-1%	3%	43%	-15%	18µM*
CCC1CCc2c(sc(NC(=O)C3CC=CCC3C(=O)O)c2C#N)C1 (centres undefined)	79µM*	-1%	-31%	-18%	-7%	?	?
CC1(C(=O)O)Cc2ccccc2C(=O)O1 (centres undefined)	4%	11%	-12%	14%	-22%	-4%	/
O=c1cc(CN2CCN(S(=O)(=O)c3ccccc3)CC2)nc2ccc(Cl)cn12	/	-31%	-1%	-14%	?	-6%	/
Cc1ccccc1C(=O)O/N=C(\N)c1ccccc1	15%	-21%	-2%	4%	25%	-9%	15µM*
CCOc1ccc(/C=C2\SC(=S)N(CCC(=O)Nc3cccc(C(=O)O)c3)C2=O)cc1	-3%	-30%	-16%[57.1 µM]	-13%	?	45µM*	/	POLI cherry-pick=75*
CSc1ccc(/C=C2\C(=N)N3N=C(CC(=O)N4CCOCC4)SC3=NC2=O)cc1	3%	17%	-4%[57.1 µM]	?	?	-24%	/
CCOC(=O)c1nc(Nc2ccccc2CC)c2ccccc2n1	46%	-3%	-1%	6%	134%	-17%	/
c1ccc(-c2cn3c(n2)-c2ccccc2C3)cc1	-1%	0%	4%	5%	15%	?	15µM*
CCc1nnc(NS(=O)(=O)c2ccc(NC(=O)c3cccc(Br)c3)cc2)s1	-5%	-5%	-13%	-4%	27%	-13%	/
Cc1cc(C)cc(N2C(=O)C3CC=CCC3C2=O)c1 (centres undefined)	-1%	5%	2%	-18%	12%	-4%	/
COc1ccc(C2=CC3=C(Br)C(=O)C(C)(OC(=O)C4CCCC4)C(=O)C3=CO2)cc1 (centres undefined)	35µM*	?	?	79µM*	40µM*	45µM*	9.2µM*

Screens from PubChem BioAssay.
